Screening data from PubChem.
Sampled rows, rich in hits. Any-hit rate of the full collection: about 1.2%.
RGS8-Gao reg: modulates binding of RGS8 to human Galphao | P09471 | multiplexed bead flow cytometry; actives lie on both sides | response (percent of control binding), % at 10 µM | 0.34% of 220,000 active | AID 1423; in the data active = response below about 60% or above about 140%; inactive = in between;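 note: Galphao activated as the GDP aluminium fluoride complex binding bead-coupled RGS8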
Target sequence (P09471 whole entry, looked up): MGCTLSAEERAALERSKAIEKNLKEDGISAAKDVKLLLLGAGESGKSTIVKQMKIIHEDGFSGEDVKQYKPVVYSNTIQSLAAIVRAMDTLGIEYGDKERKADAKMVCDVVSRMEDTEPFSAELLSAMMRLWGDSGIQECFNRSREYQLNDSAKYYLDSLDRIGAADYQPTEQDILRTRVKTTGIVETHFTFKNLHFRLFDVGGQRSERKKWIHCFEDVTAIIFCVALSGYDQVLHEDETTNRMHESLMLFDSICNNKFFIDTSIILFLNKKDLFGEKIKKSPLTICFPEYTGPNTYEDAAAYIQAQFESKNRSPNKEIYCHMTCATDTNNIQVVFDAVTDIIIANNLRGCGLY
GSH bead fluor: GSH bead compound fluorescence profile. GSH beads flow cytometry, compound fluorescence 488/530 nm; stronger effect = higher value. fluorescence (KMESF) at 10 µM. 0.25% of 190,000 active. AID 1776; in the data active = fluorescence above about 89;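 note: glutathione beads carrying GST-tagged Bcl family fusion proteins plus one bare bead set; values are compound well signal with DMSO vehicle wells as background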
Avidin bead fluor: compound fluoresces at 488/530 nm on avidin beads; compound fluorescence 488/530 nm, flow cytometry; stronger effect = higher value; fluorescence (KMESF) at 10 µM; 0.38% of 220,000 active; in the data active = fluorescence above about 47
RGS7-Gao: modulates binding of RGS7 to human Galphao. Multiplexed bead flow cytometry; actives lie on both sides. binding response (% of control), % at 10 µM. 0.35% of 220,000 active; in the data active = binding response below about 49% or above about 150%; inconclusive = no clear call, values can overlap the other calls; inactive = in between;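 note: fluorescent Galphao held in activated GDP-AlF4 state binding bead-coupled RGS7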
RGS4-Gao reg: human RGS4-Galphao interaction regulation | Multiplexed bead flow cytometry, RGS4-Galphao binding; actives lie on both sides | 0.33% of 220,000 active | AID 1415 | P09471 | binding response (% of control), % at 10 µM; in the data active = binding response below about 49% or above about 150%; inactive = in between;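 note: fluorescent Galphao activated with aluminum fluoride binding bead-coupled RGS4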
RGS16-Gao: modulates binding between human RGS16 and Galphao. O15492+P09471. bead-based flow cytometry RGS16-Galphao binding, fluorescence; actives lie on both sides. binding response (% of control), % at 10 µM. 0.38% of 220,000 active;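 note: Galphao activated by GDP with aluminum fluoride before binding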
RGS4-Gao HTS: RGS4-Galphao interaction regulator (human) | shares compounds with RGS16-Gao | AID 1504 | multiplexed bead flow cytometry, RGS–Galpha-o binding | RGS4–Galpha-o binding response, % at 10 µM | 99% of 1,600 active;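 note: fluorescently labeled Galpha-o bound to GDP with aluminium fluoride binding biotinylated RGS beads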
Avidin counter: interferes with biotinylated probe binding to avidin beads; shares compounds with RGS16-Gao; streptavidin beads, fluorescein-biotin binding, flow cytometry; inhibition, % at 10 µM; 1,700 tested, under 10 active; AID 1783;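 active = inhibition above 50%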;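 note: median green fluorescence of gated singlet beads compared with DMSO control wells; 0% = DMSO wells and 100% = complete loss of bead fluorescence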
RGS8-Gao single: RGS8-Galphao interaction regulation, single point confirmation; bead-based flow cytometry RGS8-Galphao binding, fluorescence; actives lie on both sides; shares compounds with RGS16-Gao; 3% of 1,700 active; binding response (% of control), % at 10 µM; in the data active = binding response below about 72% or above about 130%; inactive = in between;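 note: Galphao activated as GDP AlF4 complex before binding bead RGS8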
RGS7-Gao single: RGS7-Galphao interaction regulation, single point confirmation; shares compounds with RGS16-Gao; AID 1837; response (percent of control binding), % at 10 µM; 7.8% of 1,700 active; bead-based flow cytometry RGS7-Galphao binding; actives lie on both sides; in the data active = response below about 75% or above about 130%; inactive = in between;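 note: fluorescent Galphao activated with GDP and aluminum fluoride binding bead-coupled RGS7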
RGS16-Gao single: confirmation of regulators of human RGS16-Galphao interaction; 4% of 1,700 active; bead-based flow cytometry, RGS16-Galphao binding; actives lie on both sides; response (% of control binding), % at 10 µM; shares compounds with RGS16-Gao; in the data active = response below about 74% or above about 130%; inactive = in between;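 note: Galphao activated as the GDP aluminium fluoride complex binding bead-coupled RGS16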
RGS4-Gao confirm: RGS4-Galphao interaction regulation, single point confirmation | shares compounds with RGS16-Gao | RGS4-Galphao binding, multiplexed bead flow cytometry; actives lie on both sides | binding response (% of control), % at 10 µM | 4% of 1,700 active; in the data active = binding response below about 74% or above about 130%; inactive = in between
RGS19-Gao conf: RGS19-Galphao interaction regulation, single point confirmation | bead-based flow cytometry RGS19-Galphao binding; actives lie on both sides | response (percent of control binding), % at 10 µM | 5% of 1,700 active | shares compounds with RGS16-Gao; in the data active = response below about 50% or above about 160%; inactive = in between;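 note: 100% = no compound control and 0% = blank background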
Target sequence (P09471 whole entry, looked up): as above
Target sequence (P49795 whole entry, looked up): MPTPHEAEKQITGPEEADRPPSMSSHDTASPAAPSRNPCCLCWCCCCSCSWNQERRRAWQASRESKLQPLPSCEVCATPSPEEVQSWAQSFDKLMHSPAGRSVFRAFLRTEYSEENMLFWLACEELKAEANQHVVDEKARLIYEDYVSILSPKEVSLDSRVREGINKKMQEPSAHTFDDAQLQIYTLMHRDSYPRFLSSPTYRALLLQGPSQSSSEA
* hit, by the source's call; [ ] = another dose, or the depositor's remark. Unless noted, the rule behind the calls is not given here.

For O=c1cc(CN2CCC3(CC2)OCCO3)c2c(ccc3ccccc32)o1 the results were RGS8-Gao reg 102.5, GSH bead fluor 8, Avidin bead fluor 10, RGS7-Gao 102.7, RGS4-Gao reg 99.4 and RGS16-Gao 98.2.
`COc1ccccc1C(=O)Nc1ccc(-c2nnn(CC(=O)NCc3ccco3)n2)cc1` gave RGS8-Gao reg 105.3, Avidin bead fluor 14, RGS7-Gao inconclusive, RGS4-Gao reg 102.8 and RGS16-Gao 101.8.
For CCOC(=O)C1(CC2CCCCO2)CCN(Cc2cc3ccccc3[nH]2)CC1 (stereo not drawn) the results were RGS8-Gao reg 102.5, GSH bead fluor 12, Avidin bead fluor 16, RGS7-Gao 96.9, RGS4-Gao reg 102.3 and RGS16-Gao 103.9.
For COCCCNC(CC(=O)Nc1ccc(OC)cc1OC)C(=O)O (stereo not drawn) the results were GSH bead fluor 55, Avidin counter 0.6, RGS8-Gao single 104.4, RGS7-Gao single 107.2, RGS16-Gao single 106.3, RGS4-Gao confirm 103.2 and RGS19-Gao conf 96.4.
Cn1c(=O)c2c(O)c([N+](=O)[O-])c(=O)n(C)c2n(C)c1=O was read as RGS8-Gao reg 97.3, Avidin bead fluor 8, RGS7-Gao inconclusive, RGS4-Gao reg 92.3 and RGS16-Gao 91.3.
For CC(=O)c1ccc(NC(=O)Nc2ccc(Br)cc2C)cc1 the results were RGS8-Gao reg 87.5, GSH bead fluor 20, Avidin bead fluor 76*, RGS7-Gao 216.5*[activator], RGS4-Gao reg 204.1*[activator], RGS16-Gao 183.9*[activator], Avidin counter 0.4, RGS8-Gao single 97.8, RGS7-Gao single 94.6, RGS16-Gao single 100.0, RGS4-Gao confirm 98.6 and RGS19-Gao conf 87.1.
Screening CCOc1ccc(NS(=O)(=O)c2ccc3ncsc3c2)cc1 returned RGS8-Gao reg 133.5, GSH bead fluor 15, Avidin bead fluor 8, RGS7-Gao 151.8*[activator], RGS4-Gao reg 145.7, RGS16-Gao 142.8, RGS4-Gao HTS 145.7*, Avidin counter 1.1, RGS8-Gao single 99.8, RGS7-Gao single 96.8, RGS16-Gao single 98.0, RGS4-Gao confirm 99.8 and RGS19-Gao conf 110.7.
Cc1c(NC(=O)CSc2n[nH]c(=O)n2-c2ccccc2)c(=O)n(-c2ccccc2)n1C was read as RGS8-Gao reg 104.2, GSH bead fluor 17, Avidin bead fluor 9, RGS7-Gao 109.3, RGS4-Gao reg 106.1 and RGS16-Gao 108.4.
`Cc1cc(C)c(C#N)c(SCCS(=O)(=O)c2ccc(Cl)cc2)n1` gave RGS8-Gao reg 91.4, Avidin bead fluor 6, RGS7-Gao inconclusive, RGS4-Gao reg 89.6 and RGS16-Gao 84.2.
`Cc1ccc(Cl)cc1NC(=O)COC(=O)C1CC1` gave RGS8-Gao reg 89.8, GSH bead fluor 12, Avidin bead fluor 16, RGS7-Gao 98.8, RGS4-Gao reg 102.6 and RGS16-Gao 57.1.
For CN1CCN(CCCNC(=O)c2ccc3c(c2)N(Cc2ccccc2)CCS3)CC1 the results were RGS8-Gao reg 145.2*[activator], GSH bead fluor 25, Avidin bead fluor 3, RGS7-Gao 134.2, RGS4-Gao reg 142.1, RGS16-Gao 140.4, RGS4-Gao HTS 142.1*, Avidin counter -0.3, RGS8-Gao single 101.8, RGS7-Gao single 105.2, RGS16-Gao single 102.3, RGS4-Gao confirm 102.4 and RGS19-Gao conf 105.3.
Screening O=C1C(C2=NC(c3ccccn3)C3C(=O)N(c4ccccc4)C(=O)C23)=C(O)c2ccccc21 (stereo not drawn) returned RGS8-Gao reg 95.0, Avidin bead fluor 6, RGS7-Gao inconclusive, RGS4-Gao reg 93.1 and RGS16-Gao 95.1.
Screening Cc1cccc(C(=O)N[C@H](C(=O)Nc2ccc(C)c(S(=O)(=O)N(C)C)c2)C(C)C)c1 returned RGS8-Gao reg 95.8, GSH bead fluor 14, Avidin bead fluor 11, RGS7-Gao 95.2, RGS4-Gao reg 91.2 and RGS16-Gao 88.3.
For Cc1noc(C)c1C(=O)NCc1cccs1 the results were GSH bead fluor 33, Avidin counter 0.8, RGS8-Gao single 102.0, RGS7-Gao single 100.7, RGS16-Gao single 104.0, RGS4-Gao confirm 103.0 and RGS19-Gao conf 105.6.
C=CCn1c(=O)c(C#N)cc2c(=O)n3ccccc3nc21 was read as RGS8-Gao reg 96.7, GSH bead fluor 35, Avidin bead fluor 7, RGS7-Gao 83.5, RGS4-Gao reg 82.9 and RGS16-Gao 76.1.
For CC(C)NOC(=O)c1ccc(Cl)cc1 the results were RGS8-Gao reg 96.4, GSH bead fluor 14, Avidin bead fluor 11, RGS7-Gao 92.3, RGS4-Gao reg 92.2 and RGS16-Gao 98.0.
